Experimental data taken from PubChem BioAssay (NCI).
The panel holds about 83,000 compounds, 20% with a hit somewhere; the sample as a whole holds those more often.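 Growth was measured after 48 h exposure to one concentration of compound in 96-well plates. Values under 10 count as active.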 Values without a mark were called inactive. Active and inactive are the calls of the source.

Columns and labels:
Experiment in all cases: NCI-60 one-dose screen, 48 h (100 = growth as untreated, 0 = no growth, -100 = all killed)
SR leukemia = details: 10 µM unless noted
RPMI-8226 leukemia = details: 10 µM unless noted
OVCAR-8 ovarian = details: 10 µM unless noted
OVCAR-5 ovarian = details: 10 µM unless noted
OVCAR-4 ovarian = details: 10 µM unless noted
SK-OV-3 ovarian = details: 10 µM unless noted
IGROV1 ovarian = details: 10 µM unless noted
OVCAR-3 ovarian = details: 10 µM unless noted
NCI/ADR-RES ovarian = details: 10 µM unless noted
T-47D breast = details: 10 µM unless noted
BT-549 breast = details: 10 µM unless noted
MDA-MB-435 melanoma = details: 10 µM unless noted
SW-620 colon = details: 10 µM unless noted
MCF7 breast = details: 10 µM unless noted
HCT-116 colon = details: 10 µM unless noted
HCC-2998 colon = details: 10 µM
KM12 colon = details: 10 µM unless noted

Structure (SMILES)	growth (SR leukemia)	growth (RPMI-8226 leukemia)	growth (OVCAR-8 ovarian)	growth (OVCAR-5 ovarian)	growth (OVCAR-4 ovarian)	growth (SK-OV-3 ovarian)	growth (IGROV1 ovarian)	growth (OVCAR-3 ovarian)	growth (NCI/ADR-RES ovarian)	growth (T-47D breast)	growth (BT-549 breast)	growth (MDA-MB-435 melanoma)	growth (SW-620 colon)	growth (MCF7 breast)	growth (HCT-116 colon)	growth (HCC-2998 colon)	growth (KM12 colon)
COc1cc(Nc2c(C#N)cnc3cc(OCCCN4CCN(C)CC4)c(OC)cc23)c(Cl)cc1Cl	31.5%	59.3%	42.9%	22.8%	56%	44.3%	6.33% (active)	77.9%	78.6%	59.4%	85.2%	31.1%	37%	58.3%	23.3%	26.9%	32.9%
CN(c1ncccc1CNc1nc(Nc2ccc3c(c2)CC(=O)N3)ncc1C(F)(F)F)S(C)(=O)=O	-6.03% (active)	-7.65% (active)	4.96% (active)	7.36% (active)	-7.63% (active)	5.63% (active)	7.61% (active)	15.1%	56.2%	-2.8% (active)	-10.5% (active)	-9.58% (active)	0.466% (active)	2.39% (active)	1.07% (active)	-13.5% (active)	1.83% (active)
COc1cc2c(cc1OCCCN1Cc3ccc(OCCCCC(=O)N4CCC(CCN5CCCC5)CC4)cc3C1)N=C(N)C21CCCC1	1.87% (active)	62.6%	97.9%	102%	77%	71.7%	83%	99.2%	107%	56.2%	63.4%	81.5%	66.4%	58.5%	68.1%	101%	78.5%
CSc1nc2ncncc2[nH]1	95.2%	201%	104%	93.9%	102%	113%	76.1%	109%	106%	93.8%	110%	91.9%	106%	94.4%	84.8%	108%	116%
COc1cc2nccc(Oc3ccc(NC(=O)Nc4cc(C)on4)c(Cl)c3)c2cc1OC	4.19% (active)	21%	15.3%	20.2%	31.1%	-17.3% (active)	0.0648% (active)	35.1%	10.2%	-1.14% (active)	19.6%	14.8%	10.7%	22.8%	-4.79% (active)	56.6%	11.4%
O=c1sn(-c2cccc3ccccc23)c(=O)n1Cc1ccccc1	38.7%	76.8%	94.4%	112%	107%	83%	98.2%	99.4%	107%	91.5%	110%	104%	110%	103%	88.1%	110%	104%
CC1(O)CC(c2nc(-c3ccc4ccc(-c5ccccc5)nc4c3)c3c(N)nccn23)C1 (centres undefined)	33.9%	31.8%	39%	41.3%	33.1%	13.5%	40.1%	56.6%	41%	2.62% (active)	19.5%	36.3%	35.4%	14.5%	35.3%	48.7%	8.69% (active)
c1cc(OCCN2CCCCC2)cc(-c2n[nH]c3ccc(-c4ncn[nH]4)cc23)c1	7.19% (active)	58.4%	72.2%	56.5%	62.7%	31.8%	30.9%	69%	89.7%	68.3%	70.3%	42.1%	35.6%	57.9%	28.7%	66.7%	39.6%
COC(=O)N[C@@H](C)CNc1nccc(-c2cn(C(C)C)nc2-c2cc(Cl)cc(NS(C)(=O)=O)c2F)n1	51.7%	113%	72.5%	42.9%	71.4%	22.8%	42.2%	87%	96.8%	79.3%	72.9%	25.5%	52.7%	95.2%	19.5%	69.6%	69.7%
CC[C@H](CO)Nc1nc(NCc2ccccc2)c2ncn(C(C)C)c2n1	7.1% (active)	85.5%	63.8%	50.9%	73.2%	102%	49%	65.2%	71.4%	48.4%	78.1%	83.6%	69.3%	31.5%	30.1%	74.5%	47.6%
CO[C@H]1C[C@@H]2CC[C@@H](C)[C@@](O)(O2)C(=O)C(=O)N2CCCC[C@H]2C(=O)O[C@H]([C@H](C)C[C@@H]2CC[C@@H](OP(C)(C)=O)[C@H](OC)C2)CC(=O)[C@H](C)/C=C(\C)[C@@H](O)[C@@H](OC)C(=O)[C@H](C)C[C@H](C)\C=C/C=C/C=C/1C	13.1%	34.8%	34.3%	60.7%	28.6%	12.2%	24.4%	59.7%	51.4%	11.5%	39.7%	56.7%	60.1%	30.5%	65.1%	56.4%	59.6%
O=C(O)c1ccc2c(c1)nc(Nc1cccc(Cl)c1)c1ccncc12	-11.3% (active)	10.6%	5.65% (active)	10.6%	-2.42% (active)	-27.1% (active)	-22.2% (active)	2.03% (active)	5.81% (active)	-22.1% (active)	-5.65% (active)	5.4% (active)	6.63% (active)	5.91% (active)	3.79% (active)	15.1%	11.5%
CN1CCN(CCOc2cc(OC3CCOCC3)c3c(Nc4c(Cl)ccc5c4OCO5)ncnc3c2)CC1	38.7%	95.1%	55.6%	29.1%	95.8%	-14.6% (active)	-15.6% (active)	59.3%	60.7%	-14.3% (active)	89.2%	98.3%	110%	62.8%	35.3%	90.7%	17.1%
CC(N)C(Cc1ccc(Cl)cc1)c1ccc(Cl)cc1 (centres undefined)	-9.14% (active)	25.3%	71.5%	77.9%	71.7%	81.9%	77.8%	87.2%	87.5%	54.8%	77.6%	56.5%	57.3%	91.1%	35%	-6.15% (active)	63%
Cc1c(CN2CCN(C(=O)[C@H](C)O)CC2)sc2c(N3CCOCC3)nc(-c3cnc(N)nc3)nc12	-3.28% (active)	1.84% (active)	-4.51% (active)	-11.6% (active)	-9.47% (active)	-39.1% (active)	-50.1% (active)	3.12% (active)	7% (active)	-38% (active)	-3.06% (active)	-9.11% (active)	7.94% (active)	1.68% (active)	5.47% (active)	0.359% (active)	6.74% (active)
Cc1cc(-c2cc(OC(=O)c3ccccc3)ccc2Cl)cc2nnc(Nc3ccc(OCCN4CCCC4)cc3)nc12	0.433% (active)	74.4%	68.6%	81%	-40.5% (active)	52.6%	69.4%	86.3%	110%	91.8%	110%	-70.6% (active)	105%	3.92% (active)	55.5%	109%	90.5%
O=C(Nc1nc2cccc(-c3ccc(CN4CCS(=O)(=O)CC4)cc3)n2n1)C1CC1	45.4%	62.5%	58.1%	75.3%	78.4%	58.4%	65%	57.5%	90.3%	80.4%	53.6%	91.3%	30.1%	16.7%	44.3%	79.2%	31.7%
